Assay outcomes from PubChem.
Shown are actives, neighbours in structure and some others; about 1.1% of the full set was active somewhere.
NCOA2 inhibitor: inhibits human steroid receptor coactivator 2. HEK293 GAL4-SRC2 luciferase reporter, luminescence. AID 651957. hit rate 0.17% among 370,000. inhibition, % at 9 µM;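 active means inhibition above the mean inhibition of all tested compounds plus 3 SD, set per campaign, cut at about 52% in these data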;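 further: 0% = DMSO treated cells and 100% = cells given Gossypol at 36 µM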
Target sequence (Q15596 whole entry, looked up, the tested form may be a part): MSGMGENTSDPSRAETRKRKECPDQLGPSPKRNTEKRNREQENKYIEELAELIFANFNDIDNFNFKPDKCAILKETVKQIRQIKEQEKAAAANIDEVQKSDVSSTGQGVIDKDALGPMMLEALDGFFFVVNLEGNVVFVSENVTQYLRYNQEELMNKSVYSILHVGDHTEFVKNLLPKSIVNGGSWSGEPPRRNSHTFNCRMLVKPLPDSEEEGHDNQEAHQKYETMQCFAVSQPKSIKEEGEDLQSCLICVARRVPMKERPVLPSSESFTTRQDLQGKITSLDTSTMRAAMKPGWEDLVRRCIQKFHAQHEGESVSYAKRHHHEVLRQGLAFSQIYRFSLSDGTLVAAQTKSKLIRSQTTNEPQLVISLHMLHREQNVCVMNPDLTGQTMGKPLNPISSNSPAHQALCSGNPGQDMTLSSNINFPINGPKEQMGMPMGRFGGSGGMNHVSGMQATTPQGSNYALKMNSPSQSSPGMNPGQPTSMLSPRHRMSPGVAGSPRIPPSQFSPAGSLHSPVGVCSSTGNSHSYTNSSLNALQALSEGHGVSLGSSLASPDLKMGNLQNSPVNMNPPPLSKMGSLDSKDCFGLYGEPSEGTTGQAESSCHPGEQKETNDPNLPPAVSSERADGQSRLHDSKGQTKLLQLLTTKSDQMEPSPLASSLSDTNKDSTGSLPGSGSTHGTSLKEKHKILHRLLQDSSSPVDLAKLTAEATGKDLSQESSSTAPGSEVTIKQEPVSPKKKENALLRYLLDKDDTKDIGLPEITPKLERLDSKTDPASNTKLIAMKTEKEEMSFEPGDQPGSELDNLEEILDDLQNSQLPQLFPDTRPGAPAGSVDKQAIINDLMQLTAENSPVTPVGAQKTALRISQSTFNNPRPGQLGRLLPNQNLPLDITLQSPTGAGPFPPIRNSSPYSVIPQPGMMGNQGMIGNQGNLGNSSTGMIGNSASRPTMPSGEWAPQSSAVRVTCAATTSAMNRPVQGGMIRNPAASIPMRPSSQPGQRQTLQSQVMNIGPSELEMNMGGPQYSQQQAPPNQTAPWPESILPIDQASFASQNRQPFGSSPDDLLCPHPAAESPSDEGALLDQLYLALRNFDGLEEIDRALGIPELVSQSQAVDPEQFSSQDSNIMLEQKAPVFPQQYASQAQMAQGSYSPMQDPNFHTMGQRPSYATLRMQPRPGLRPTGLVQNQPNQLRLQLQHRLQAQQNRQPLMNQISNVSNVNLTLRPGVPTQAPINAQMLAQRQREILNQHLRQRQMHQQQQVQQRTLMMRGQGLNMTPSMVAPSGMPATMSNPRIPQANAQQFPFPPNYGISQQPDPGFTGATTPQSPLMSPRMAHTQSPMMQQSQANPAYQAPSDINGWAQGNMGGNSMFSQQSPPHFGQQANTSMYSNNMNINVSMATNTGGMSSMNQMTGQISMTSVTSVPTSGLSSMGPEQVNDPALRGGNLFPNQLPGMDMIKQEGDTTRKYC
LRH-1 inv ag: suppresses constitutive activity of human LRH-1; HEK293T StAR-luciferase reporter, LRH-1 transfected, 24 h; hit rate 0.13% among 360,000; inhibition, % at 3.6 µM;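 active means inhibition above the mean inhibition of all tested compounds plus 3 SD, cut at about 73% in these data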;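 further: 0% = DMSO wells and 100% = reporter-only cells lacking LRH-1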
GalR3 antagonist: antagonists of human GalR3; AID 651719; HEK293 GalR3-CNG cAMP membrane potential fluorescence; galR3 body fused to GalR1 C-terminus; hit rate 0.44% among 360,000; inhibition, % at 3 µM;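 active means inhibition above the screen-wide average plus 3 SD, cut at about 13% in these data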;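 further: forskolin and galanin both at EC90 stimulate the cells; cAMP rise reported by CNG channel membrane potential dye signal; 0% = forskolin plus galanin with DMSO and 100% = forskolin alone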
NCOA3 inh: inhibits human SRC3 coactivator; AID 588352; hit rate 0.17% among 360,000; Q9Y6Q9; HEK293 GAL4-SRC3 luciferase reporter, luminescence; inhibition, % at 3.6 µM;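 active means inhibition above a per-campaign cutoff, the mean of all compounds plus 3 SD, cut at about 60% in these data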;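 further: 0% = DMSO-treated cells and 100% = gossypol-treated cells at 36 µM; higher means less SRC3-driven luciferase light from the GAL4 reporter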
NCOA1 inh: human NCOA1 inhibition. AID 588354. Q15788. hit rate 0.12% among 360,000. inhibition, % at 3.6 µM. HEK293 GAL4-SRC1 luciferase reporter, luminescence;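 active means inhibition above the campaign mean plus 3 SD, with each screening campaign given its own cutoff, cut at about 60% in these data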;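 further: 0% = DMSO treated cells and 100% = gossypol at 36 µM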
NR2F2 inh: blocks human COUP-TFII nuclear receptor. inhibition, % at 8.6 µM. P24468. HEK293T NGFI-A luciferase reporter, luminescence. hit rate 0.7% among 370,000. AID 686940;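 active means inhibition above a per-plate cutoff, mean inhibition of test wells between control levels plus 3 SD, cut at about 38% in these data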;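 further: cells cotransfected with COUP-TFII expression vector driving the NGFI-A reporter; 0% = median of COUP-TF2 test wells and 100% = reporter-only cells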
VP16 Luc counter: inhibits VP16 reporter, flagging COUP-TFII antagonist hits | shares compounds with NR2F2 inh | HEK293 Gal4-VP16 luciferase reporter, luminescence | inhibition, % at 8.5 µM | hit rate 25% among 2,500 | AID 687007; in the data active means inhibition above about 13%
NR2F2 inh conf: confirmation of human COUP-TFII (NR2F2) inhibitors | HEK293 NGFI-A luciferase reporter, luminescence | hit rate 45% among 2,500 | inhibition, % at 8.5 µM | shares compounds with NR2F2 inh;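 active means mean inhibition over three repeats above a set limit taken from the earlier primary screen, cut at about 38% in these data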;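 further: 100% = cells given the luciferase reporter alone without the COUP-TF2 vector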
* hit, by the source's call; i = inactive; . = no result given.

SMILES	NCOA2 inhibitor	LRH-1 inv ag	GalR3 antagonist	NCOA3 inh	NCOA1 inh	NR2F2 inh	VP16 Luc counter	NR2F2 inh conf
c1ccc2c(c1)CCN(c1ncnc3c1[nH]c1ccccc13)C2	36.1	46.2	7.8	31.8	22.8	70.9*	3.5	75.7*
Cc1ccccc1CC(=O)Nc1nnc(-c2cccnc2)s1	-7.4	.	.	.	.	4.0	.	.
COc1cc(/C=C2\COC/C(=C\c3ccc(O)c(OC)c3)C2=O)ccc1O	-55.8	-15.8	-1.1	18.2	-13.2	63.4*	12.9	18.6
CCOc1ccc(S(=O)(=O)NCc2ccccn2)cc1	19.9	1.4	-1.2	-4.3	-4.7	3.8	.	.
CCOC(=O)CS(=O)(=O)c1nc(-c2ccc(F)cc2)cc(C(F)(F)F)n1	.	-27.8	.	-10.0	-45.1	.	.	.
S=C(NCc1ccccc1)Nc1cccc2cnccc12	7.4	26.5	-8.0	14.7	-12.8	57.3*	10.7	36.0
O=C(NCc1cccc(Cl)c1)c1cc(COc2ccc3ncccc3c2)on1	-2.9	17.2	-2.8	27.7	18.7	68.0*	0.4	55.1*
Cc1ccc(C(=O)N2CCN(c3ccccc3)CC2)cc1S(=O)(=O)N1CCCC1	12.6	10.0	-3.3	-1.3	-3.0	18.1	.	.
COc1ccccc1NC(=O)c1c(Nc2ccccc2C)sc(C(=O)Nc2cccc(Cl)c2)c1N	5.4	26.1	2.6	26.9	16.6	38.4*	3.8	60.9*
O=C(COc1ccccc1Br)NCCC1=CCCCC1	7.9	-5.9	-7.0	-7.2	1.0	-3.2	.	.
C[C@@H]1CN([C@H](C)CO)C(=O)CCCn2cc(nn2)CO[C@H]1CN(C)S(=O)(=O)c1ccc(Cl)cc1	5.0	.	-5.5	.	.	-5.3	.	.
CCCCCCCCNc1ncnc2ccccc12	.	52.8	.	20.4	27.1	.	.	.
CS(=O)(=O)N(CC(=O)NCCSc1ccccc1)c1ccc2c(c1)OCO2	9.3	-11.5	-2.5	-9.6	12.7	37.9*	-8.7	-7.4
NC(=O)c1sc2nc3c(c(-c4cccs4)c2c1N)CCCCC3	46.5	14.0	-2.3	66.5*	68.7*	43.1*	13.9*	31.6
N#CC1=C(N)Oc2n[nH]c(-c3ccc(F)cc3)c2C1c1cccc(OC(=O)N2CCOCC2)c1 (stereo not drawn)	-10.0	-2.7	7.5	8.9	-2.1	-14.3	.	.
CC1(C(=O)Nc2cccc(Oc3ccccc3)c2)CCN1Cc1cccc2c1OCO2 (stereo not drawn)	5.2	19.0	-7.4	-14.4	-4.7	8.6	.	.
Cc1cc(C)cc(-n2ncc3c2CCCC3NC(=O)CN2CCCC2=O)c1 (stereo not drawn)	3.3	-0.7	-10.2	-10.0	-20.7	-16.9	.	.
Nc1[nH]c(C(=O)c2ccc(Br)cc2)c(-c2ccc(Br)cc2)c1C(=O)N1CCCCC1	.	.	.	.	.	15.1	.	.
CC[C@H](CCCCCCCn1ccc2ccccc21)CCC(=O)N(c1ccccc1)c1ccccc1	16.0	.	.	.	.	-18.9	.	.
O=C(Nc1ccc(Oc2ccccc2)nc1)C1CCN(Cc2cccc(F)c2)CC1	-5.7	-0.1	-2.5	7.6	-25.4	10.3	.	.
Cc1nc(SCC(=O)Nc2nc3ccccc3s2)c(C#N)c(C)c1C	84.7*	87.8*	-1.8	90.6*	90.5*	99.2*	91.0*	109.2*
O=C(NCCNc1ccnc2cc(Cl)ccc12)c1ccccc1F	16.5	19.9	-3.9	-4.1	19.4	55.0*	-8.3	36.5
COC(=O)[C@]12C[C@H](CC(=O)N3CCN(C(=O)c4ccco4)CC3)C(=O)N(CCc3ccc(OC)c(OC)c3)C1=C[C@H](C1CCCC1)O[C@@H]2C	25.1	.	.	.	.	-2.7	.	.
O=C(Nc1ccc(F)cc1)Nc1cc(OCC(F)(F)F)cc(OCC(F)(F)F)c1	6.8	47.5	-4.7	61.4	-12.1	76.0*	17.2*	79.1*
COc1ccc(C(=O)/C=C(\Nc2ccc(F)cc2)c2ccc(OC)cc2OC)c(OC)c1	-7.9	.	.	.	.	-1.9	.	.
SMILES	NCOA2 inhibitor	LRH-1 inv ag	GalR3 antagonist	NCOA3 inh	NCOA1 inh	NR2F2 inh	VP16 Luc counter	NR2F2 inh conf
Cc1cc(C)c(O)c(C(=O)CC2CC(=O)NC(=O)C2)c1	30.6	.	-1.1	.	.	75.1*	-15.7	51.3*
Cc1ccc(C)c(N2CCN(C(=O)C34CC5CC(C3)CC(n3nnc(C)n3)(C5)C4)CC2)c1	3.8	-6.2	0.7	36.7	-2.3	47.3*	-2.6	22.3
O=C(O)CC(SCC(=O)Nc1ccc(Cl)c(S(=O)(=O)N2CCOCC2)c1)C(=O)O (stereo not drawn)	16.5	2.8	-1.8	3.6	0.1	-7.5	.	.
Cc1cc(C(=O)COC(=O)c2ccccc2O)c(C)n1CC1CCCO1 (stereo not drawn)	89.3*	91.2*	-8.2	88.4*	89.9*	96.6*	89.4*	105.4*
COc1ccc(-c2cn3c(C)c(C(=O)Nc4ccncc4)sc3n2)cc1	15.6	-4.0	.	15.1	3.1	47.2*	-31.4	7.5
Cc1c[nH]c2cccc(-c3ccc(OCc4ccccc4)cc3)c12	-19.6	.	.	.	.	-114.9	.	.
NC1=NC[C@H](Cc2ccc(O)cc2)N1CCCCC1CCCCC1	8.1	32.7	-5.0	18.1	9.0	38.4*	14.7*	25.6
COc1cccc(/C=N/Nc2ccc(C(=O)O)cc2)c1O	79.3*	46.0	-5.2	79.4*	75.8*	69.1*	65.1*	92.1*
COc1ccc(CNC(=O)c2sc(=O)n(Cc3ccc(S(=O)(=O)N(C)C)cc3)c2C)cc1	22.1	12.9	-1.7	11.1	14.3	44.6*	7.7	16.2
CN(c1ccc(Cl)cc1)c1cc(=O)n(C)c2ccccc12	-39.1	-15.3	-1.3	26.6	5.0	-27.2	.	.
CC(C)[C@H](NC(=O)C1CC1)C(=O)N1CCC[C@H]1C(=O)NCc1ccccc1	11.2	.	-1.8	.	.	-6.9	.	.
CCN(CC)C(=O)CC[C@H]1CC[C@]2(CCCN(C(=O)c3ccco3)C2)O1	4.0	.	.	.	.	-5.4	.	.
Cc1oc(-c2ccc(Cl)cc2)nc1CS(=O)CC(=O)NCCCN1CCOCC1 (stereo not drawn)	4.2	-9.1	0.6	-3.7	-24.8	-2.3	.	.
CCN(CC)c1ccc(C(=O)NNC(=O)CCNC(=O)c2ccccc2)cc1	9.8	-11.6	-3.2	-27.9	-10.2	-4.8	.	.
N#Cc1cc2c(nc1SCC(=O)N1CCOCC1)CCCCC2	22.7	59.5	0.4	64.6*	57.0	53.5*	55.0*	77.0*
